tim10-1 inh – growth inhibitors of tim10-1 mutant yeast, primary screen, luminescence, uHTS | S. cerevisiae tim10-1 ts strain growth, BacTiter-Glo, 24 h | inhibition, % at 20 µM | actives 2.2% (n = 330,000);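 active = inhibition of at least 40%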;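 note: mutant grown at 25 °C; 0% = DMSO wells with yeast and 100% = wells holding no yeast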
SKKanGAS inh – S. pyogenes SKKanGAS growth inhibitors in kanamycin, primary screen, streptokinase expression inhibitor project, SKKanGAS strain, BacTiter-Glo luminescence; 6 h; inhibition, % at 7.5 µM; actives 1.3% (n = 300,000);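 active = mean replicate score, as percent of positive control median, at least 50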;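 note: strain carries kanamycin resistance gene driven by streptokinase promoter and grows in 40 µg/ml kanamycin; loss of luminescence reflects streptokinase promoter inhibition or plain growth inhibition; 0% = median of DMSO wells and 100% = positive control at its reference dose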
PfHsp90 yeast 2 – growth inhibition of PfHsp90-expressing yeast, primary screen, antimalarial PfHsp90 inhibitor project, S. cerevisiae, BacTiter-Glo luminescence, single point, set 2; inhibition, % at 9.4 µM; actives 0.32% (n = 310,000); BacTiter-Glo ATP, 48 h; yeast lacking PDR1 and PDR3 efflux regulators; AID 504621, 2011;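 active = every replicate shows inhibition above about 80%, whatever the replicate mean, limit read from the data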;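 note: 0% = DMSO neutral controls and 100% = 20 µM radicicol positive controls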
NLRP3 yeast inh – NALP3 inflammasome inhibitors in reconstituted yeast, primary screen, luminescence, uHTS | actives 0.39% (n = 330,000) | Yeast reconstituted NLRP3/ASC/caspase-1, beta-gal luminescence, 24 h | inhibition, % at 10 µM;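 active = inhibition of 50% or more; inactive = inhibition below 50%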;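 note: plate controls were induced DMSO wells for no effect and uninduced yeast grown without galactose for full effect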
TIM10 inh – growth inhibitors of isogenic TIM10 control yeast, primary screen, counter-screen for tim10-1 yeast inhibitor project, luminescence, uHTS; S. cerevisiae TIM10 strain growth, BacTiter-Glo luminescence, 24 h; inhibition, % at 10 µM; actives 1.4% (n = 330,000); AID 463195, 2010;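 active = inhibition of 40% or more at the single tested concentration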;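 note: wild-type TIM10 isogenic control strain grown at permissive 25 °C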
tim23-1 inh – growth inhibitors of tim23-1 mutant yeast, primary screen, luminescence, uHTS | S. cerevisiae tim23-1 growth, BacTiter-Glo luminescence, 24 h | inhibition, % at 20 µM | actives 1.3% (n = 330,000) | AID 463212, 2010;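 active = growth inhibition of the mutant yeast at or above 50%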;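 note: temperature-sensitive mutant grown at 25 °C; plate controls were DMSO-treated mutant yeast for no effect and medium wells lacking yeast for full effect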
Active calls of the source: *; · = no result shown. Only some compounds are listed: those with a hit (about 4.5% of all), similar ones and a draw of the others.

SMILES	tim10-1 inh	SKKanGAS inh	PfHsp90 yeast 2	NLRP3 yeast inh	TIM10 inh	tim23-1 inh
O=C(NNC(=S)NC(=O)c1cccc([N+](=O)[O-])c1)c1ccc(Br)cc1	24	68*	34	15	12	24
Cn1cc(C(=O)c2ccc(Cl)cc2Cl)cc1C(=O)N/N=C(\N)COc1ccc(Cl)cc1Cl	34	71*	-26	-5	15	1
COc1ccc(C(=O)Nc2ccccc2-c2nnn(CC(=O)Nc3ccc4c(c3)OCCO4)n2)cc1	4	66*	29	-3	-30	-27
CCCc1sc(N/N=C/c2ccccn2)nc1-c1ccc(Br)cc1	3	67*	-73	1	17	38
CC(=O)OCC(=O)[C@@]1(O)[C@H](C)C[C@H]2[C@@H]3CCC4=CC(=O)C=C[C@]4(C)[C@@]3(F)[C@@H](O)C[C@@]21C	-22	3	-8	25	0	3
O=C(c1ccc(F)cc1)C1CCN(C(=S)Nc2ccccc2Cl)CC1	10	3	-10	13	3	14
COc1cc(CC(=O)Nc2nc(-c3ccccc3)c(C(C)=O)s2)cc(OC)c1OC	2	1	-39	21	17	7
CC(C)(O)c1ccccc1CC[C@@H](SCC1(CC(=O)O)CC1)c1cccc(/C=C/c2ccc3ccc(Cl)cc3n2)c1	15	105*	7	8	12	13
CN(C)S(=O)(=O)c1cccc(NC(=O)C2CCN(S(=O)(=O)c3cccs3)CC2)c1	-4	·	·	-11	-8	6
CCCCCCC(=O)N(O)C1CC(=O)N(c2ccc(F)cc2)C1=O (stereo not given)	32	7	109*	9	24	31
O=C(OCC(=O)c1c[nH]c2ccccc12)c1cccc([N+](=O)[O-])c1	-5	·	-33	25	1	11
O=C(NC(=S)NCc1ccc(Cl)cc1Cl)c1ccco1	16	·	-10	6	7	42
COc1ccc2[nH]c(=O)c(CN(Cc3nnnn3Cc3ccco3)C3CCCCC3)cc2c1	5	-11	17	4	-4	19
COc1ccc(C(=O)NNC(=S)NC(=O)c2ccc(Br)o2)cc1OC	21	66*	11	18	2	5
COc1ccc(-n2c3c(c(=O)[nH]c2=O)C(NC(C)=O)(C(F)(F)F)C(=O)N3)cc1 (stereo not given)	16	-3	·	-1	-18	4
COc1ccc(/C=C/C(=O)NC(=S)NNC(=O)Cc2cccs2)cc1OC	35	67*	-26	10	0	-20
COc1ccc(C2NC(=S)N(c3ccccc3)C(C)=C2C(=O)Nc2ccccc2)cc1 (stereo not given)	25	4	-4	19	6	12
COc1ccc(-c2sc3ccccc3c2C#CC2(O)CCCCC2)cc1	·	101*	13	·	·	·
CCCOc1ccc(C(=O)NNC(=S)NC(C)=O)cc1	4	93*	17	35	-121	-29
CCOC(=O)c1cc(-c2ccc(OC(F)F)cc2)nc2c1c(=O)[nH]c(=O)n2C	19	100*	-15	17	11	13
O=C(N/N=C\c1c(O)ccc2ccccc12)c1cncc(Br)c1	-17	106*	107*	38	-45	47
C(=N\Nc1nc(N2CCCCCC2)nc(N2CCCCCC2)n1)/c1ccccc1	6	69*	-23	12	24	30
CCOC(=O)CC(NC(=O)CCS(=O)(=O)c1ccc2c(c1)n(C)c(=O)c(=O)n2C)c1ccc(C)cc1 (stereo not given)	-8	59*	36	0	13	-9
COc1ccc(-c2sc3ccccc3c2/C=C/c2ccncc2)cc1	-110	·	106*	7	-71	-45
O=C(NC(NC(=S)Nc1c(Cl)cc(Cl)cc1Cl)C(Cl)(Cl)Cl)OCc1ccccc1 (stereo not given)	-8	86*	·	3	-9	-13
SMILES	tim10-1 inh	SKKanGAS inh	PfHsp90 yeast 2	NLRP3 yeast inh	TIM10 inh	tim23-1 inh
N#Cc1cccc(S(=O)(=O)N2CCN(c3ccnc4cc(Cl)ccc34)CC2)c1	22	1	-11	-3	15	28
CSc1ccccc1C(=O)N1CCN(c2cccc(Cl)c2)CC1	-40	-6	4	1	-20	6
COc1ccc(NC(=O)c2ccc(CN3CCN(c4ccccc4)CC3)cc2)cc1	14	5	9	19	6	16
COc1cccc(/C=C2/CCC(CN(C)C)C2=O)c1 (stereo not given)	·	·	146*	·	·	·
O=C(NCCCNC(=O)c1ccc(-c2cc(Cl)ccc2Cl)o1)c1cnccn1	23	-8	10	3	6	22
Cc1ccc(S(=O)(=O)c2nc(S(C)(=O)=O)sc2N2CC(C)OC(C)C2)cc1 (stereo not given)	9	24	-4	2	5	15
Cc1ccc(CC(=O)Nc2ncc([N+](=O)[O-])s2)cc1	30	-6	-1	17	36	46
S=c1[nH]nc(-c2cc(-c3ccccc3)n[nH]2)n1/N=C/c1ccc(Cl)cc1	4	56*	-16	21	1	2
Cc1ccc(SCC(=O)OC(C)C(=O)Nc2ccc(S(N)(=O)=O)cc2)cc1C (stereo not given)	-1	0	-8	15	5	17
Cc1ccc(NC(=O)c2cc(N3C(=O)C=CC3=O)ccc2N2CCOCC2)cc1	·	13	106*	·	·	·
CSc1nc(Sc2ccccc2Cl)c2ccccc2n1	3	59*	-1	24	6	5
O=C(Nc1ccccc1)Nc1ccc(Cl)c([N+](=O)[O-])c1	12	9	1	16	9	2
N#C/C(=C/c1ccc(N2CCOCC2)o1)c1ccc(Br)cc1	29	15	10	42	29	26
O=C(N/N=C\c1c(O)ccc2ccccc12)c1ccc(O)cc1	-7	107*	-2	11	-2	26
CC1C(=NO)C(C)C(c2ccccc2)NC1c1ccccc1 (stereo not given)	22	-1	·	10	18	5
CCCCSc1nc2c(c(C(F)(F)F)c1C#N)CCC2	8	30	-53	4	-8	-13
COC(=O)C(Cc1ccc(O)cc1)NC(=O)c1ccc2c(c1)OCCO2 (stereo not given)	18	-1	14	19	-4	12
Cc1ccc(Cn2ccc(=O)c(OCc3c(Cl)cccc3Cl)c2C)cc1	36	70*	4	5	14	5
COc1cccc(C(=O)Nc2cccc3ccccc23)c1OC	25	-3	19	35	-6	36
CC(C)CN(C(=O)C1CCC1)c1c(N)n(Cc2ccccc2)c(=O)[nH]c1=O	6	·	19	6	-2	11
CC(=O)C1=C(C)NC(SCC(=O)c2ccc(Cl)c(Cl)c2)=C(C#N)C1c1ccco1 (stereo not given)	16	56*	-6	35	17	29
CS(=O)(=O)c1ccc(-c2csc(-c3cccnc3)n2)cc1	22	-12	-7	14	-7	11

Assay outcomes from PubChem.
